# High-throughput results: PubChem, National Center for Advancing Translational Sciences (NCATS)
# SNCA expr inh: SNCA gene expression inhibition; HEK-293 SNCA-luciferase knock-in, luminescence, 24 h; Potency, µM (titrated, usually from 57.2 µM), without a hit: top-dose activity change, negative = inhibition, usual class: inhibitors; hit rate 0.17% among 140,000;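 also: potency is read from the fitted curve at half-maximal effect; plate controls were DMSO cells for no effect and cell-free wells for full effect; nearly all actives have a fitted effect of over 45% in size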
# IP6K1 inh: inhibitors of human IP6K1; Q92551; IP6K1 kinase, ADP-Glo luminescence, 2 h; stronger effect = lower value; activity change, % (series mostly up to about 58 µM); hit rate 0.81% among 140,000; AID 1645851; in the data active = activity change below about -25%
# Target sequence (Q92551 whole entry, looked up): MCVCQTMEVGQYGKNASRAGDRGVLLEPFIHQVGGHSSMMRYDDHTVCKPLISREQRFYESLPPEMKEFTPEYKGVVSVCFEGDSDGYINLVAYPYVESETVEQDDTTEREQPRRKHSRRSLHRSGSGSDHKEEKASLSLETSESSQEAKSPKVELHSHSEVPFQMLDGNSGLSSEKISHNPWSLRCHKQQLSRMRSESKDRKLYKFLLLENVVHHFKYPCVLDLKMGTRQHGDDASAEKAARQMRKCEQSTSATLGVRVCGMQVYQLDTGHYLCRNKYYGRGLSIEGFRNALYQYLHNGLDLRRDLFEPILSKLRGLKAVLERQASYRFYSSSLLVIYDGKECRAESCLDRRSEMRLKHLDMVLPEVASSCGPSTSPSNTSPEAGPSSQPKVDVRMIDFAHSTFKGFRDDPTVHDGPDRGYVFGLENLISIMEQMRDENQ
#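 ADP-Glo luminescence measures ADP made by human IP6K1 during a 2 h RT reaction with ATP/IP6 (mix at 1.3 mM/130 uM); top library doses 57.5 and 19.1 uM final.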
# FLuc inh: Photinus pyralis luciferase inhibition; P08659; purified P. pyralis luciferase, luminescence, biochemical; Potency, µM (highest dose often 115 µM), actives largely listed as inhibitors; hit rate 2.5% among 76,000; AID 1347043; also: potency is read from the fitted curve at half-maximal effect; nearly all actives have a fitted effect of over 65% in size
#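 Luminescence read by CCD imager after adding enzyme (10nM final) to wells holding compound, titrated in qHTS. Substrates 10uM each D-luciferin and ATP; buffer 50mM Tris acetate pH 7.5, 10mM Mg acetate, Tween-20, BSA.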
# HEK293 tox: cytotoxic compounds in HEK 293 cells; AID 1345083; hit rate 6.6% among 94,000; Potency, µM (series often up to 115 µM), for the others: at the highest dose activity change, negative = cytotoxicity, most hits filed as inhibitors; HEK 293 viability, ATP luminescence (CellTiter-Glo), 48-72 h; also: potency is read from the fitted curve at half-maximal effect; nearly all actives have a fitted effect of over 60% in size
#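 qHTS cytotoxicity; HEK 293, 250 cells/well; compound pinned; 48 or 72 hr, 37 degree Celsius, 5% CO2, 95% humidity; CellTiter-Glo, 10 min RT; luminescence (ATP).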
# HEK293 viab: cell viability loss counter-screen. HEK-293-SNCA-luc viability, GF-AFC fluorescence, 24 h. Potency, µM (series often up to 57.1 µM), without a hit: top-dose activity change, negative = cytotoxicity, hits mostly cytotoxic. hit rate 0.12% among 150,000. AID 1671193;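 also: potency is read from the fitted curve at half-maximal effect; 0% = DMSO-treated cells and -100% = medium-only wells without cells; nearly all actives have a fitted effect of over 30% in size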
#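 HEK-293-SNCA-luc cells (1500/well) plated 24 h, then exposed 24 h to a dilution series; GF-AFC added 30 min at 37C, fluorescence 405/540 nm; normalised to medium-only and DMSO wells, Hill fit.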
# 3T3 cytotox: NIH 3T3 cell cytotoxicity; NIH 3T3 viability, CellTiter-Glo ATP luminescence, 48-72 h; Potency, µM (titrated, usually from 96.7 µM), for the others: at the top dose activity change, negative = cytotoxicity, usual class: inhibitors; hit rate 4.3% among 94,000; also: potency is read from the fitted curve at half-maximal effect; nearly all actives have a fitted effect of over 55% in size
#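 ATP-dependent luminescence (CellTiter-Glo) served as the viability signal for NIH 3T3 cells treated with compound for 48 or 72 hr at 37 °C.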
# Starred values were filed as active, the others as inactive; i = inactive; ? = inconclusive; nt = not tested or not shown; [ ] = another dose, or the depositor's remark. Compounds with a hit are over-represented: about 7.3% of the library has one in this group of screens. Unless noted, calls follow the shape of the dose curve; as a rule, active = well fitted curve in the direction sought with a large enough effect; inconclusive = small, poorly fitted or top-dose-only effect, or another doubt; inactive = no such curve, though single readings can be large; an effect the other way counts as inactive or inconclusive. Unless noted, % is scaled to controls: 0 for no effect and ±100 for the full control effect.
SMILES,SNCA expr inh,IP6K1 inh,FLuc inh,HEK293 tox,HEK293 viab,3T3 cytotox
Fc1cccc(CN2CCNc3cc(Nc4cccnc4)ncc3C2)c1,?,-10,35µM*,?,?,32µM*
CCN1c2cc(C(=O)Nc3ccc(SC)cc3)ccc2C(=O)N2CCCCC21 (configuration not stated),26%,13,?,?,-2%[12.5 µM],40µM*
Cc1ccccc1S(=O)(=O)N1CCCCCCNC(=O)[C@@H]2CCC[C@@H]21,-12%,-5,i,?,-7%,?
CCCOc1nccnc1NC1CCN(C(=O)NCc2ccco2)CC1,-12%,-3,i,?,-1%,?
Cc1csc(NC(=O)c2ccc3c(c2)OCCN(CCC(F)(F)F)C3)n1,49%[87.6 µM],2,?,79µM*,-6%[87.6 µM],?
O=C(O)c1ccc(CN2CCC[C@@H](O)[C@H](NC(=O)c3ccc(OCc4ccccc4)cc3)C2)cc1,13%,0,i,i,5%,?
Cc1ccc(NC(=O)NCCc2ncc(C)n2C2CCC2)cc1C,-1%,4,i,79µM*,4%,-19%
COC(=O)C1=C(C)N=C2SC=C(CC(=O)NCc3ccc(F)cc3)N2C1c1cccc(OC)c1 (configuration not stated),-9%,-2,i,40µM*,8%,?
Cc1cc(C(=O)NCC2(COc3cnccn3)C[C@@H](O)[C@@H](O)C2)no1 (some centres not stated),?,15,i,-5%[172 µM],-10%[87.6 µM],-5%[138 µM]
CN(Cc1ccc(Oc2ncccn2)cc1)CC1CCN(CCc2ccc(F)cc2)CC1,20%,-6,i,?,0%,50µM*
COCCn1cnc2ccc(-c3cccc(O)c3)nc2c1=O,?,-1,i,-21%[172 µM],1%[87.6 µM],22µM*
CSc1ccc(NC(=O)c2ccc3c(c2)N(C)C2CCCCN2C3=O)cc1 (configuration not stated),35%,-19,45µM*,?,15%[12.5 µM],?
CC1(c2ccccc2)N(Cc2ccccc2)C(=O)OC12CCN(C(=O)Cc1ccc(O)cc1)CC2 (configuration not stated),-11%,9,i,?,-21%,6.3µM*
CCOc1ccccc1CN(CCc1ccc2c(c1)OCO2)Cc1cccc(OC)c1OC,?,-1,nt,nt,-27%,nt
COc1ccc(-c2cc3c(=O)n(CCNC(=O)Cc4ccsc4)ccn3n2)cc1,-20%,-7,11µM*,?,?,?
Cc1ccc(CC(=O)N2CCCN(S(C)(=O)=O)c3ccccc32)cc1,3%,-7,i,-22%,4%,18µM*
CN1CCC2(C1)CN(Cc1ccccc1)c1ccc(C(=O)NCC3CC3)cc12 (configuration not stated),30%[87.6 µM],1,i,112µM*,9%[87.6 µM],?
COc1ccc(C(=O)NC2CCN(c3cc(C(F)(F)F)nc(C)n3)CC2)cc1,-17%,14,i,?,?,?
COCCOCC(=O)N1CCC(N2CC3CC(C2)[C@H]2CCCC(=O)N2C3)CC1 (some centres not stated),-28%,4,i,-1%,9%,i
CN(C)c1cccc(-c2cnc3[nH]cc(CC(=O)N4CCOCC4)c3c2)c1,8%[87.6 µM],-14,i,79µM*,?,?
COc1cccc(-c2cccc(CN3CCCC3C(=O)NC3CC3)c2)c1 (configuration not stated),nt,8,nt,45µM*,nt,?
C=CCNC(=O)CCc1c(C)nn(-c2ccc(F)cc2)c1Oc1ccccc1,-4%,3,i,?,-13%,?
CCc1ccccc1NC(=O)Cn1cccc1-c1nc(-c2ccccc2)no1,?,22,i,-16%,5%,?
CCNC(=O)NC[C@@H]1C=C(C)[C@H](Cc2nnc(-c3ccccc3F)o2)C[C@H]1C(C)C,?,19,i,?,?,?
CC(=O)c1ccc(NC(=O)O[C@@H]2CO[C@H]3[C@@H]2OC[C@@H]3NC(=O)Nc2ccc(Oc3ccccc3)cc2)cc1,-13%,-2,i,32µM*,-17%,?
SMILES,SNCA expr inh,IP6K1 inh,FLuc inh,HEK293 tox,HEK293 viab,3T3 cytotox
O=C1CCCN1CC1CCN(C(=O)c2ccc(N3CCC(CO)C3)nc2)CC1 (configuration not stated),-5%,5,i,i,4%,-1%
CSc1cccc(NC(=O)Cn2c(N3CCc4ccccc4C3)nc(C)cc2=O)c1,0%,-1,i,?,-28%,?
O=C1c2cc(N3CCOCC3)nc(-c3ccc(F)cc3)c2CN1CC1CC1,18%[87.6 µM],13,i,100µM*,-8%[87.6 µM],?
Cc1nn2c(c1-c1ccccc1OCc1ccccc1)N(Cc1ccccc1)CCC2,?,23,i,?,?,?
COc1ccccc1C(C)N(C)C(=O)c1csc2nc(-c3ccccc3C)cn12 (configuration not stated),63%,14,?,35µM*,-18%,?
FC(F)(F)C1CN(c2ccc3cc(Cl)ccc3n2)CCO1 (configuration not stated),40%,-6,25µM*,?,3%,?
COc1ccc(-c2cc(N3CCC(NC(=O)c4ccccc4F)CC3)n[nH]2)cc1,-10%,16,i,?,-5%,?
COc1ccc2[nH]c3c(c2c1)CCNC31CCN(C(=O)c2cccnc2C)CC1,20µM*,6,i,?,-3%[12.5 µM],-21%
COc1ccc(Cl)cc1NC(=O)CCS(=O)(=O)c1nc(-c2cccs2)cc(C(F)(F)F)n1,28µM*,-10,nt,nt,-23%,nt
COC(=O)CNC(=O)c1nc(-c2ccc(Cl)nc2)c2ccccn12,125%,-19,nt,3%,-5%,?
Cn1ncc2c(N[C@@H](Cc3ccccc3)C(N)=O)nc(-c3ccncc3)nc21,?,39,i,32µM*,-15%,?
O=C1c2c(nc(COc3ccc4c(c3)OCO4)n2Cc2ccccc2)NCCN1Cc1cccc(Cl)c1,?,0,i,32µM*,?,22µM*
CCc1nc2c(c(-c3ccc(OC)cc3)n1)CN(C(=O)c1ccc3c(c1)OCO3)CC2,?,4,nt,-7%,-11%,40µM*
COc1cc(F)ccc1-c1nc(N2CCOCC2)cc2c1CN(c1ccccc1)C2=O,-26%[87.6 µM],4,71µM*,?,5%[87.6 µM],-25%[138 µM]
